What all share (conditions): mRNA level, 48 h; actives raise or lower the signal
Read-out in assay [1]: Hypoxia-inducible factor 1-alpha (Homo sapiens) (UniProt Q16665)
The experiment in a line: LTEA_HepaRG_HIF1A: Life Technologies and Expression Analysis (LTEA) Assay for Hypoxia-inducible factor 1 (HIF1A) Trancription factor using HepaRG (AID 2283503).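 Also: HIF1A transcript by TaqMan qRT-PCR normalized to ACTB GAPDH and POLR2A.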 An outline of the steps:
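HepaRG, 48 h exposure, 8-pt half-log series from 100 uM, 0.5% DMSO vehicle, duplicates. Readout: HIF1A transcript by qRT-PCR (Fluidigm array), housekeeping-normalised. Bidirectional curve fit vs DMSO baseline.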

Read-out in assay [2]: 3-Hydroxy-3-Methylglutaryl-CoA Synthase 2 (HMGCS2), HMGCS2 (gene 3158)
Briefly: LTEA_HepaRG_HMGCS2: Life Technologies and Expression Analysis (LTEA) Assay for 3-Hydroxy-3-Methylglutaryl-CoA Synthase 2 (HMGCS2) using HepaRG (AID 2283504). A digest of the protocol:
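qRT-PCR read-out of HMGCS2 transcript, normalised to three housekeeping genes, in HepaRG cells after 48 h chemical exposure. Eight-point curves from 100 uM, half-log dilutions, 0.5% DMSO vehicle; gain or loss fitted relative to DMSO baseline.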

Read-out in the next assay: HGF (gene 3082)
Briefly: LTEA_HepaRG_HGF: Life Technologies and Expression Analysis (LTEA) Assay for Hepatocyte Growth Facto (HGF) using HepaRG (AID 2283505). A digest of the protocol: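 HepaRG, 48 h dosing, 8-pt half-log series from 100 uM in 0.5% DMSO, duplicates. Readout: TaqMan qRT-PCR of HGF mRNA, housekeeping-normalized; bidirectional curve fit vs DMSO baseline.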

Read-out in assay [3]: Insulin Like Growth Factor 1 (IGF1), IGF1 (gene 3479)
The experiment in a line: LTEA_HepaRG_IGF1: Life Technologies and Expression Analysis (LTEA) Assay for Insulin Like Growth Factor 1 (IGF1) using HepaRG (AID 2283506). An outline of the steps:
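Differentiated human HepaRG cells were dosed for 48 h in serum-free induction medium with 0.5% DMSO, eight half-log concentrations up to 100 uM, in duplicate. IGF1 mRNA was quantified by qRT-PCR normalized to ACTB, GAPDH, POLR2A; bidirectional fitting versus DMSO.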

Read-out in assay [4]: Intercellular Adhesion Molecule 1 (ICAM1), ICAM1 (gene 3383)
The experiment in a line: LTEA_HepaRG_ICAM1: Life Technologies and Expression Analysis (LTEA) Assay for Intercellular Adhesion Molecule 1 (ICAM1) using HepaRG (AID 2283507). An outline of the steps:
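HepaRG, 48 h exposure, 8-pt half-log series from 100 uM, 0.5% DMSO vehicle, duplicates. Readout: TaqMan qRT-PCR mRNA, housekeeping-normalized (ACTB/GAPDH/POLR2A). Bidirectional curve fit vs DMSO baseline.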

Read-out in assay [5]: Insulin-like growth factor-binding protein 1 (IGFBP1), IGFBP1 (gene 3484)
Briefly: LTEA_HepaRG_IGFBP1: Life Technologies and Expression Analysis (LTEA) Assay for Insulin-like growth factor-binding protein 1 (IGFBP1) using HepaRG (AID 2283508). A digest of the protocol: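 qRT-PCR mRNA read-out (TaqMan, Fluidigm array), normalised to three housekeeping genes; HepaRG cells, 48 h exposure, 8-pt half-log series from 100 uM, 0.5% DMSO vehicle; bidirectional curve fit vs DMSO baseline.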

Read-out in assay [6]: Interleukin 6 (IL6), IL6 (gene 3569)
The experiment in a line: LTEA_HepaRG_IL6: Life Technologies and Expression Analysis (LTEA) Assay for Interleukin 6 (IL6) using HepaRG (AID 2283509). An outline of the steps:
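HepaRG, ~100,000 cells/well, 48 h pre-culture; serum-free induction medium; cmpd 8-pt half-log from 100 uM, 0.5% DMSO, duplicate, 48 h. Lysis in RLT, TaqMan qRT-PCR; gain or loss vs DMSO.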

Read-out in assay [7]: Interleukin 6 Receptor (IL6R), IL6R (gene 3570)
Briefly: LTEA_HepaRG_IL6R: Life Technologies and Expression Analysis (LTEA) Assay for Interleukin 6 Receptor (IL6R) using HepaRG (AID 2283510). A digest of the protocol: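 Differentiated human HepaRG cells, plated 48 h then switched to serum-free induction medium, were dosed in duplicate for 48 h at eight half-log concentrations up to 100 uM in 0.5% DMSO. IL6R mRNA quantified by qRT-PCR, normalized to ACTB/GAPDH/POLR2A; bidirectional fit versus DMSO.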

Read-out in assay [8]: Potassium channel subfamily K member 1 (KCNK1), KCNK1 (gene 3775)
Briefly: LTEA_HepaRG_KCNK1: Life Technologies and Expression Analysis (LTEA) Assay for Potassium channel subfamily K member 1 (KCNK1) using HepaRG (AID 2283511). A digest of the protocol:
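Gain or loss of KCNK1 mRNA is the read-out, quantified by qRT-PCR against three housekeeping genes after 48 h chemical treatment of human HepaRG liver cells. Concentrations ran from 100 uM downward in half-log steps, vehicle 0.5% DMSO.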

Read-out in assay [9]: Keratin 19 (KRT19), KRT19 (gene 3880)
Briefly: LTEA_HepaRG_KRT19: Life Technologies and Expression Analysis (LTEA) Assay for Keratin 19 (KRT19) using HepaRG (AID 2283512). An outline of the steps: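 HepaRG, 48 h chemical exposure, 8-pt half-log CRC from 100 uM, 0.5% DMSO vehicle, duplicates. Readout: TaqMan qRT-PCR of KRT19 mRNA, housekeeping-normalized (ACTB/GAPDH/POLR2A). Bidirectional fit vs DMSO baseline.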

Values joined by “and” are separate entries in the source; they are usually repeats but may differ in a detail not shown here. Identical values can stand only once. Where a structure was tested more than once in an assay, its records may differ in their call. Active and inactive are the calls of the source. The calls were made as follows: active = hit-call score of the fitted dose curve at least 0.9, where 1 is the maximum; inactive = score below 0.9.

For ten compounds, outcome and AC50 results are on record in PubChem BioAssay (EPA / NIEHS).

Sequence of Hypoxia-inducible factor 1-alpha (Homo sapiens) (Q16665 whole entry, looked up): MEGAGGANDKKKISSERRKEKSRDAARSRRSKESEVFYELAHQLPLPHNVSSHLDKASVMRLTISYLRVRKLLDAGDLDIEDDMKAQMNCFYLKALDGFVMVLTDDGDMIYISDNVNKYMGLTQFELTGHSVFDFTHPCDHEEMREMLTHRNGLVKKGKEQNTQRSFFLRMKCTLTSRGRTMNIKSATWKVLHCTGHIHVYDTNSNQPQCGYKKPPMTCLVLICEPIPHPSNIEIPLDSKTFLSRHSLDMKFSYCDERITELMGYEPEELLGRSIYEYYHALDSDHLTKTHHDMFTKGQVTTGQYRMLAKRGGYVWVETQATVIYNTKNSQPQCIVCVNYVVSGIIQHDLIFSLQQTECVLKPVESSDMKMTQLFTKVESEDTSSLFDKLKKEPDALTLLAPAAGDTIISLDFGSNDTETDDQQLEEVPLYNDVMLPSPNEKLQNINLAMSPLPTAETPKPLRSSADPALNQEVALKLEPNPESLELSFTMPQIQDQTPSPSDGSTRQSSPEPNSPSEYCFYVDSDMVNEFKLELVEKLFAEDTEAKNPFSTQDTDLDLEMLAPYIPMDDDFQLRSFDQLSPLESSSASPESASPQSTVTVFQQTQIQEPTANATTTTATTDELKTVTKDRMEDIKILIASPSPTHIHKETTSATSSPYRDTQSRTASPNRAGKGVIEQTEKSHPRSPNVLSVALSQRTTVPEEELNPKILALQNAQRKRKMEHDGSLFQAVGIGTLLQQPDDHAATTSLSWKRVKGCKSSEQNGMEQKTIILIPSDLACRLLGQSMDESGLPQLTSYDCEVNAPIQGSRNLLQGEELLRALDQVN

`N#Cc1c(Cl)c(Cl)c(Cl)c(C#N)c1Cl`: the result (in assay [1]; in assay [2]; with HGF (gene 3082); in [3]; in [4]; in assay [6]) was inactive. Moreover, the result in assay [7] and in [8] was inactive. In addition, the results for the AC50 in assay [5] and in [9] were 3.27 µM (active) and 12.7 µM (active), respectively.

`Oc1cc(Cl)ccc1Oc1ccc(Cl)cc1Cl`: the AC50 (as a rule, the concentration at which the activity in the assay is half-maximal) in assay [1] is 79 µM (active); in assay [2], 82.8 µM (active); with HGF (gene 3082), 51 µM (active); in assay [3], 69 µM (active); in [5] it was 71.9 µM (active); in assay [6], 81.3 µM (active). Besides, the AC50 was 51 µM (active) in assay [7] and 69 µM (active) in assay [9]. The outcome (in assay [1]; in [2]; with HGF (gene 3082); in assay [3]; in assay [4]; in assay [5]) was inactive. Also, the result in [6], in [7], in [8] and in assay [9] was inactive.

Turning to `CC(C)N(C(=O)COc1nnc(C(F)(F)F)s1)c1ccc(F)cc1`, the compound was classed as inactive (in assay [1]; in the assay with HGF (gene 3082); in [3]; in assay [4]; in assay [5]; in assay [6]). Also, the compound was classed as inactive in assay [7], in assay [8] and in assay [9]. Besides, in assay [2], the AC50 was 50 µM (active).

As to `COP(=S)(OC)Oc1ccc(SC)c(C)c1`, the compound was called inactive (in assay [1]; in assay [2]; in the assay with HGF (gene 3082); in assay [3]; in assay [4]; in [5]). The outcome in assay [6], in [7], in assay [8] and in assay [9] was inactive.

Consider `CC1(c2ccc(Oc3ccccc3)cc2)OC(=O)N(Nc2ccccc2)C1=O` (stereo not given), for which the outcome (in [1]; in the assay with HGF (gene 3082); in assay [7]) was inactive. In addition, the AC50 was 12.5 µM (active) in [2]; 8.33 µM (active) in assay [3]; 13.3 µM (active) in assay [4]; 13.4 µM (active) in [5]; 21.1 µM (active) in [6]; 26.3 µM (active) in assay [8]. Moreover, the AC50 in assay [9] was 2.79 µM (active).

With `O=C(NC(=O)c1c(F)cccc1F)Nc1ccc(OC(F)(F)C(F)OC(F)(F)F)c(Cl)c1` (stereo not given), the call (in [1]; in assay [2]; in the assay with HGF (gene 3082); in assay [3]; in [4]; in assay [5]) was inactive. The outcome in assay [6], in assay [7], in [8] and in assay [9] was inactive.

`CCN(CC)C(=O)SCc1ccc(Cl)cc1`: the compound was called inactive (in assay [1]; in assay [2]; with HGF (gene 3082); in assay [3]; in assay [4]; in assay [5]). For the same compound, the result in assay [6], in [7], in assay [8] and in assay [9] was inactive.

With `Oc1ccc(Cl)cc1Cc1ccccc1`, the call (in [1]; in assay [2]; with HGF (gene 3082); in assay [3]; in [4]; in assay [5]) was inactive. Besides, the call in assay [6], in assay [7], in [8] and in assay [9] was inactive. Further, the AC50 in assay [2] is 76.8 µM (active); with HGF (gene 3082) it was 83.5 µM (active); in [5], 75.2 µM (active) and 88.5 µM (active); in [7], 83.6 µM (active); in assay [9] it was 50.5 µM (active).

Turning to `CC(C)(C)C(O)C(Oc1ccc(Cl)cc1)n1cncn1` (stereo not given), the call (in [1]; with HGF (gene 3082); in [4]; in assay [5]; in assay [6]; in assay [7]) was inactive. The call in assay [8] and in assay [9] was inactive. Moreover, the AC50 in assay [2] is 21 µM (active) and 32.8 µM (active) and 21.6 µM (active); in assay [3], 16 µM (active) and 23.4 µM (active) and 14.4 µM (active); in assay [7], 50 µM (active).

Regarding `ClC1C(Cl)C(Cl)C(Cl)C(Cl)C1Cl` (stereo not given), the compound was called inactive (in assay [1]; in assay [2]; in the assay with HGF (gene 3082); in assay [4]; in assay [5]; in assay [6]). Further, the compound was called inactive in [7], in assay [8] and in [9]. In addition, the AC50 in assay [2] is 25.4 µM (active); in assay [3] it was 6.89 µM (active).
